FEN1 inhibitor: inhibitors of human flap endonuclease 1. P39748. Recombinant FEN1 flap cleavage, fluorescence, 15 min. Potency, µM (titrated, usually from 114 µM), inactives show at the highest dose activity change, negative = inhibition, usual class: inhibitors. 390,000 compounds, 0.35% hits. AID 588795; note: potency is the fitted concentration of half-maximal effect; nearly all actives have a fitted effect of over 65% in size
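Compounds are tested as a concentration series against 10 nM FEN1; after a 15 min room-temperature preincubation, 50 nM substrate starts cleavage, with plate reads at 0 and 15 min. Normalized responses are fitted by a Hill equation.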
PI5P4Ka inh: blocks human PI5P4K alpha kinase activity | AID 652105 | PI5P4Kalpha enzyme, ADP-Glo luminescence, 60 min; stronger effect = lower value | 330,000 compounds, 1.2% hits | max response, % | P48426; active = max response of -50% or lower; inconclusive = between -30% and -50%; inactive = -30% or higher; note: value at the top dose of about 77 µM
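Controls without substrate or without enzyme flank wells where PI5P4Kalpha converts substrate using 5 microM ATP (final). Incubation lasts 60 minutes at room temperature; ADP formed is read by ADP-Glo luminescence.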
BLM helicase inh: inhibitors of human Bloom syndrome helicase BLM | AID 2528 | P54132 | 350,000 compounds, 0.2% hits | Potency, µM (highest dose often 56.1 µM), for the others: at the top dose activity change, negative = inhibition, actives largely listed as inhibitors | recombinant BLM DNA unwinding, fluorescence dequenching;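 note: potency is the fitted concentration of half-maximal effect; plate controls were vehicle for no effect and no enzyme for full effect; nearly all actives have a fitted effect of over 35% in size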
WRN inhibitor: blocks human WRN helicase; Potency, µM (highest dose often 114 µM), inactives show top-dose activity change, negative = inhibition, most hits filed as inhibitors; WRN helicase unwinding, fluorescent forked duplex, kinetic; 360,000 compounds, 0.46% hits; AID 651768; Q14191; note: potency is the fitted concentration of half-maximal effect; nearly all actives have a fitted effect of over 55% in size
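Enzyme (20 nM final) and test compound sit together 15 min at room temperature before substrate addition. Substrate is a single-forked duplex oligonucleotide (100 nM) labelled with fluorophore and quencher, with 2 mM ATP; helicase unwinding raises red fluorescence, read kinetically.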
RECQ1 helicase: RECQ1 (human) helicase inhibition; 240,000 compounds, 0.54% hits; RECQ1 DNA unwinding, red fluorescence kinetic read; P46063; Potency, µM (highest dose often 57.3 µM), for the others: at the top dose activity, negative = inhibition, hits mostly inhibitors; AID 2549;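 note: potency is the fitted concentration of half-maximal effect; plate controls were vehicle for no effect and no enzyme for full effect; nearly all actives have a fitted effect of over 30% in size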
Target sequence (P46063 whole entry, looked up): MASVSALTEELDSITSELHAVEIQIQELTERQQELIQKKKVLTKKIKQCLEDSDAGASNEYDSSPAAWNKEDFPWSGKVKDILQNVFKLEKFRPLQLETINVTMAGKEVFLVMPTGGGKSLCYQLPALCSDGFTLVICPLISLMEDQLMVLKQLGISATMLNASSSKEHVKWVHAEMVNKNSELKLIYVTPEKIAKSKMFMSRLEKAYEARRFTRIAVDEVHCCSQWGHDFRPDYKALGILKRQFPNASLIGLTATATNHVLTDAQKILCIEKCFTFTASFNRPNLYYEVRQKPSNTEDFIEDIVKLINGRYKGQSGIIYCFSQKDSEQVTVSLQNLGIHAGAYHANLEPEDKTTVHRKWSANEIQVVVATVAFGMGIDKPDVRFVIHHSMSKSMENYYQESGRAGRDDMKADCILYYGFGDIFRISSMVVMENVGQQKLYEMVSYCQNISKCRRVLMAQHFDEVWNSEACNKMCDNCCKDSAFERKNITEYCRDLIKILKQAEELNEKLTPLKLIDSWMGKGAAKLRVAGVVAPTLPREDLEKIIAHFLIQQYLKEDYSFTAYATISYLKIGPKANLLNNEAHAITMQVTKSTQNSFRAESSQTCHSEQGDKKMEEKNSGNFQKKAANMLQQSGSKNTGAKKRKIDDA
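RECQ1T1 50 nM; forked duplex (20 bp + 30-nt ss tails) 200 nM, ATP 2 mM final; pH 8.0, 2 mM MgCl2, 2.5 ug/ml poly(dI-dC); 15 min compound preincubation; discontinuous kinetic read over 2 h at RT.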
APEX1 inh: blocks human APE1 abasic DNA cleavage; P27695; recombinant APE1, TAMRA/BHQ-2 abasic DNA cleavage fluorescence; Potency, µM (top dose mostly 65.8 µM), for the others: top-dose activity change, negative = inhibition, hits mostly inhibitors; 350,000 compounds, 0.35% hits; AID 2517;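 note: potency is the fitted concentration of half-maximal effect; plate controls were vehicle for no effect and reference inhibitor for full effect; nearly all actives have a fitted effect of over 55% in size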
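Incision of a quenched TAMRA/BHQ-2 THF abasic-site duplex (50 nM) by 0.75 nM APE1, after 15 min compound preincubation, measured as fluorescence increase over three 60 s reads. Values normalized to buffer, DMSO and NSC13755 control wells.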
* marks the source's active call; other numbers are inactive results; i = inactive; u = inconclusive; x = no result shown; [ ] = dose if it differs, or a comment. Most compounds without a hit are left out; they make up all but 1.5% or so of the library. Unless noted, calls come from the whole dose curve; as a rule, active = well fitted curve in the direction sought with a large enough effect; inconclusive = small, poorly fitted or top-dose-only effect, or another doubt; inactive = no such curve, though single readings can be large; an effect the other way counts as inactive or inconclusive. Unless noted, % is set by controls: 0 for no effect and ±100 for the full control effect.

SMILES	FEN1 inhibitor	PI5P4Ka inh	BLM helicase inh	WRN inhibitor	RECQ1 helicase	APEX1 inh
CCn1c(CN2CCCCC2)nc2cc(NC(=O)c3cccc([N+](=O)[O-])c3)ccc21	-11.7%	x	-2.2%	x	x	x
Cc1[nH][nH]c(=O)c1C(c1ccc(-c2cccc(C(=O)O)c2)o1)c1c(C)[nH][nH]c1=O	-18.1%	u	-1.4%	u	u	17.8µM*
Cc1cc(C)n(-c2nc3ccccc3s2)n1	7.4%	3.7	0.9%	-1.6%	15.9%	2.9%
Cc1cccc(NC2=Nc3ccccc3N3C2=Nc2c(c(C)nn2-c2ccccc2)C3c2ccc(O)c(O)c2)c1 (configuration not stated)	-9.4%	-92.3*	-6.4%	0.9%	-10.9%	-4.0%
N#Cc1ccc(CCc2ccccc2)[nH]c1=O	-3.5%	-9.0	x	1.7%	x	x
COc1cc(-c2cc(OC)c3c(C)oc(C)c3c(=O)c2)ccc1OC(=O)c1ccccc1C	-11.0%	x	-7.3%	x	x	x
O=S(=O)(Nc1cc(Sc2cccc3cccnc23)c(O)c2ccccc12)c1ccc(F)cc1	u	-18.8	-5.6%	22.4µM*	-15.5%	8.9%
CC(C)(C)NC(=O)C(C1CC1)n1c(=O)c(-c2ccco2)nc2ccccc21 (configuration not stated)	x	-62.5*	x	7.8%	x	x
O/C=c1\ccc2cccc3nc(C(F)(F)F)nc1c23	79.4µM*	u	14.1µM*	79.4µM*	x	-26.6%
O=c1cc2oc3cc(O)c(O)cc3c(-c3ccccc3O)c-2cc1O	22.4µM*	-87.9*	6.31µM*	i	3.55µM*	0.891µM*
O=C(O)c1ccc2c(c1)C(=O)/C(=C/c1ccccc1)C2=O	39.8µM*	-56.1*	52.9%	u	13.1%	u
Cc1cc[n+](CCC2CCCCC2)c2ccccc12	2.6%	x	x	x	x	x
O=C(O)CCCCCNC(=O)CSc1nnc(-c2ccc([S+](=O)([O-])N3CCCC3)cc2)n1-c1ccccc1	x	x	x	x	x	42.8%
O=C(O)c1cc(N=Nc2ccc(-c3ccc(N=Nc4ccc(O)c(C(=O)O)c4)cc3)cc2)ccc1O	x	x	17.8µM*	x	20µM*	8.91µM*
O=C1NC(=S)S/C1=C\c1cccc([N+](=O)[O-])c1	u	-65.4*	x	-7.4%[11.6 µM]	x	x
C#CCOc1ccc(-c2no[n+]([O-])c2C#N)cc1	x	x	x	x	x	-9.3%
CCCN1CNc2c(c(=O)[nH]c(=S)n2CCc2ccccc2OC)C1	-5.2%	x	x	x	x	x
O=C(Nc1nc(-c2ccccc2)cs1)c1ccco1	-12.4%	3.0	3.2%	-0.6%	-1.3%	1.1%
CC[C@H](C)[C@H]1O[C@]2(CC[C@@H]1C)C[C@@H]1C[C@@H](C/C=C(\C)[C@@H](O[C@H]3C[C@H](OC)[C@@H](O[C@H]4C[C@H](OC)[C@@H](O)[C@H](C)O4)[C@H](C)O3)[C@@H](C)/C=C/C=C3\CO[C@@H]4[C@H](O)C(C)=C[C@@H](C(=O)O1)[C@]34O)O2	x	x	x	x	x	9.7%
OCc1cccc(Cl)c1Cl	x	x	1.4%	x	1.3%	11.2%
CN(C)[C@@H]1C(=O)C(C(=O)NCN2CCCC2)=C(O)[C@@]2(O)C(=O)C3=C(O)c4c(O)cccc4[C@@](C)(O)C3C[C@@H]12 (some centres not stated)	x	x	x	x	x	7.94µM*
CCn1nc(C)c2c(-c3ccccc3)cc(=O)n(C(C)C(=O)NCCC(C)C)c21 (configuration not stated)	-22.3%	x	-4.0%	x	x	x
Oc1c(Br)cc(C2N=C(c3ccccc3)NO2)cc1Br (configuration not stated)	11.3%	-56.0*	0.3%	-18.7%	-5.4%	3.2%
O=C(O)CSc1nnc(CNc2cccc(C(F)(F)F)c2)n1Cc1ccco1	7.0%	-71.1*	-8.5%	-20.4%	-7.9%	11.9%
O=C(N/N=C/c1coc2ccccc2c1=O)c1ccccc1	-8.1%	u	-2.3%	-24.1%	0.1%	-4.9%
Cc1ccc(C(=O)N/N=C/c2ccc([N+](=O)[O-])s2)cc1	-4.6%	-19.2	-18.4%	-15.0%	-5.4%	u
CCOc1ccc(NC(=O)N2CCC(CN3CCCCCC3)CC2)cc1	9.4%	x	-8.5%	x	x	x
COc1ccc(C2=CC3=C(Br)C(=O)C(C)(OC(=O)C4CCCC4)C(=O)C3=CO2)cc1 (configuration not stated)	u	-68.1*	-3.9%	u	2.6%	-1.5%
COCCCCOc1cc2nc(N3CCCN(C)CC3)nc(NC3CCN(C)CC3)c2cc1OC	44.7µM*	x	x	x	x	x

Source: PubChem (National Center for Advancing Translational Sciences (NCATS))
